Source: PubChem BioAssay
A selection: hits, their analogues and other compounds. The true share with any hit is near 2.8%.
TROY signal inh: inhibitors of TROY-driven NF-kB signaling, primary screen, Q293 LMP1-TROYcd cells, NF-kB luciferase, uHTS; Q293 LMP1-TROYcd NF-kB luciferase reporter, 4 h; inhibition, % at 10 µM; 360,000 compounds, 0.98% hits;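 active = compounds whose plate-normalised and pattern-corrected inhibition of the luciferase reporter signal at the single screening dose is 50% or more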
PAX8 reporter: inhibitors of PAX8-driven TPO luciferase reporter, primary screen, RMG-I cells, single concentration. AID 652154, 2013. 360,000 compounds, 1.2% hits. SteadyGlo, 24 h. inhibition, % at 12.6 µM;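 active = mean replicate inhibition at least 60% with every replicate also reaching 60%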;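 note: luciferase light reporting Pax8 driven TPO promoter activity; plate controls were median of neutral control wells for no effect and mitoxantrone controls for full effect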
TWEAK Fn14 block: inhibitors of TWEAK-Fn14 signaling, primary screen, luciferase reporter cells, uHTS; TWEAK-stimulated Fn14 reporter cells, luciferase luminescence, 8 h; inhibition, % at 10 µM; 360,000 compounds, 2% hits; AID 1159606, 2016; in the data active = inhibition above about 50%
EWS-Fli block: EWS/Fli-driven NR0B1 reporter inhibitors, primary screen, A673 cells, NR0B1 luciferase, luminescence, MLPCN library | viability-normalised | inhibition, % at 12.6 µM | 350,000 compounds, 0.67% hits | AID 651661, 2012;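 active = mean inhibition of at least 50% after viability correction, with every replicate also passing that limit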;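 note: firefly luciferase signal divided by Alamar Blue viability fluorescence both relative to DMSO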
LGR2 inh: inhibitors of bursicon-induced LGR2 CRE-luciferase signal, primary screen, cell-based, HEK293, CRE-luciferase reporter, bursicon stimulation | Drosophila bursicon receptor LGR2 (rickets) | bursicon-stimulated, 4 h | inhibition, % at 9.99 µM | 380,000 compounds, 0.35% hits | AID 720647, 2013;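 active = drop in luminescence signal, shown as inhibition above about 50% in the replicate tests, limit read from the data, passing the limit was not always enough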;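 note: agonist challenge used bursicon conditioned medium at about half maximal strength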
* = called active by the depositor; / = no result given.

SMILES | TROY signal inh | PAX8 reporter | TWEAK Fn14 block | EWS-Fli block | LGR2 inh
O=C([C@H]1[C@H](CO)[C@H]2Cn3c(ccc(/C=C/c4ccccc4)c3=O)[C@@H]1N2)N1CCCCC1 | / | -10 | / | 5 | -13
Cc1ccc2nc(-c3ccc(SCC(=O)O)nc3)[nH]c2c1 | 7 | 29 | 28 | / | /
N#C[C@H]1[C@@H](c2ccc(C#CC3CCCCC3)cc2)[C@H](CO)N1S(=O)(=O)c1ccccc1 | / | 27 | / | 9 | 0
CCOC(=O)Cc1cc(OC)c(OC)cc1Cc1cc(OC)c(OC)cc1CC(=O)OCC | 9 | / | 80* | / | /
O=[N+]([O-])/C=C/c1cn(Cc2ccccc2)c2ccccc12 | -10 | / | 22 | / | /
COc1ccccc1-c1ccc([C@@H]2[C@@H]3CN(S(=O)(=O)c4ccc(-c5ccccc5)cc4)C[C@H]2N3)cc1 | / | 107* | / | -3 | 18
COc1ccc(S(=O)(=O)Nc2ccc3c(c2)CC(=O)N([C@H](C)CO)C[C@@H](C)[C@@H](CN(C)CC2CCCCC2)O3)cc1 | / | / | / | 3 | -10
Nc1nc(CCl)nc(Nc2cccc3ccccc23)n1 | 6 | 123* | 23 | 40 | 17
CCNC(=O)C[C@H]1CC[C@@H]2[C@H](COC[C@H](O)CN2C(=O)c2cc(Cl)cc(Cl)c2)O1 | / | / | / | / | 5
COc1ccccc1NC(=O)N1CCCCN2[C@H](C1)[C@@H](c1ccc(-c3cccc(C#N)c3)cc1)[C@@H]2CO | / | 83* | / | 9 | 12
Cc1cc(NC(=O)c2ccccc2NS(=O)(=O)c2c(C)c(C)cc(C)c2C)no1 | 53* | / | 38 | / | /
CC(C)(C)[Si](C)(C)OC[C@@H]1[C@H]2c3ccccc3O[C@]1(C)NC(=S)N2C(=O)c1ccccc1 | / | 95* | / | 10 | /
COc1ccccc1C(=O)Nc1ccc2c(c1)C(=O)N(C)[C@@H]1CC[C@H](CC(=O)NCCc3ccncc3)O[C@H]1CO2 | / | -2 | / | -3 | -6
COCC(=O)N1[C@@H](CO)[C@H](c2ccccc2)C12CN(C(=O)c1ccccc1)C2 | / | / | / | -6 | 2
CNC[C@H]1Oc2ccc(NC(=O)CCCN(C)C)cc2C(=O)N([C@H](C)CO)C[C@@H]1C | / | -12 | / | -6 | 6
COc1cccc(CNc2nc3cc(-c4ccccc4)sc3c(=O)n2C)c1OC | 29 | 34 | 63* | 11 | -12
CN(C)CC(C(=O)c1ccccc1)c1ccccc1 (stereo unspecified) | 33 | / | 79* | / | /
O=C(C[C@@H]1C[C@H]2c3cc(NC(=O)C4CCOCC4)ccc3O[C@H]2[C@H](CO)O1)NCCc1ccccc1 | / | 5 | / | 1 | -15
CCCCOC(=O)c1ccc(NC(=O)c2c(OC)cccc2OC)cc1 | 83* | 7 | -22 | -7 | 0
C[C@@H]1CN([C@H](C)CO)C(=O)Cc2cc(NC(=O)Cn3cnnn3)ccc2O[C@H]1CN(C)S(=O)(=O)c1ccccc1 | / | -6 | / | -9 | 1
C[C@H](CO)N1C[C@H](C)[C@H](CN(C)C(=O)NC2CCCCC2)Oc2c(NC(=O)c3cnccn3)cccc2C1=O | / | -3 | / | 2 | -23
O=C(CN1C(=O)c2ccccc2C1=O)c1ccc(F)cc1 | 3 | -9 | -2 | -12 | -4
COc1ccc(-c2nc(NC(=O)c3cc(C(C)(C)C)nn3C)sc2C)cc1 | 30 | / | 68* | / | /
C[C@@H]1CCCCO[C@@H](CN(C)C(=O)c2ccncc2)[C@@H](C)CN([C@@H](C)CO)C(=O)c2cc(NC(=O)NC3CCCCC3)ccc2O1 | / | -10 | / | -15 | -12
O=C1/C(=C\c2ccc(Cl)c(Cl)c2)CN(C(=O)CCN2CCOCC2)C/C1=C/c1ccc(Cl)c(Cl)c1 | 78* | 89* | 107* | 56* | 91*
SMILES | TROY signal inh | PAX8 reporter | TWEAK Fn14 block | EWS-Fli block | LGR2 inh
O=C(Nc1ccc(S(=O)(=O)NC2=NCCCCC2)cc1)c1ccc([N+](=O)[O-])s1 | 12 | 95* | -2 | 59* | 16
C[C@H]1CN([C@@H](C)CO)C(=O)c2cc(NC(=O)c3ccncc3)ccc2O[C@H]1CN(C)C(=O)Nc1cccc2ccccc12 | / | 8 | / | -5 | -3
O=C(CSc1nnc2ccccn12)NNC(=O)c1ccccc1 | 0 | 2 | -10 | -2 | -18
Cc1ccc(S(=O)(=O)Nc2ccc3c(c2)C(=O)N([C@H](C)CO)C[C@H](C)[C@H](CN(C)S(=O)(=O)c2ccc(F)cc2)OCCCC[C@H](C)O3)cc1 | / | 68* | / | 16 | 6
CCCNC(=O)N1CC2(C1)CN(C(=O)NC(C)C)[C@H](CO)c1c2c2ccc(OC)cc2n1C | / | / | / | -5 | -11
Cc1ccc2c(C)c(C(=O)Nc3cccnc3)oc2c1 | -65 | / | 4 | / | /
c1ccc(N2CCN(c3nc4cc5c(cc4s3)OCCO5)CC2)cc1 | -20 | -195 | 11 | / | /
Cc1cc(C2=NNC(=NC3CC3)SC2)c(C)n1Cc1ccco1 | 16 | 6 | 61* | 72* | /
C[C@@H]1CN([C@@H](C)CO)C(=O)Cc2cc(NC(=O)Nc3ccccc3)ccc2O[C@H]1CN(C)C(=O)Nc1cccc2ccccc12 | / | / | / | 15 | 6
CC(C)(C)OC(=O)NCCCC[C@H](NC(=O)c1nc[nH]c1C(=O)N[C@@H](CCCCNC(=O)OC(C)(C)C)C(=O)OC(C)(C)C)C(=O)OC(C)(C)C | -7 | 76* | 30 | 17 | 36
C[C@@H]1CN([C@@H](C)CO)C(=O)c2cc(NC(=O)Nc3ccc(F)cc3)ccc2O[C@@H](C)CCCCO[C@@H]1CN(C)S(=O)(=O)c1ccccc1 | / | -13 | / | 4 | 4
Cn1c(/C=C/c2ccc(Cl)cc2Cl)c([N+](=O)[O-])c(=O)n(C)c1=O | 9 | 45 | 73* | 38 | 56*
CO[C@H]1CN(C)C(=O)c2cc(NC(=O)C3CCOCC3)ccc2OC[C@H](C)N(C(C)=O)C[C@H]1C | / | -1 | / | 0 | 2
CO[C@@H]1CN(C)C(=O)c2cc(NC(=O)c3ccc(Oc4ccccc4)cc3)ccc2OC[C@H](C)NC[C@H]1C | / | 8 | / | 69* | -1
CCCn1nc([N+](=O)[O-])c(C(C#N)c2nc3ccccc3o2)c(Cl)c1=O (stereo unspecified) | 57* | 1 | -44 | / | 17
O=C1CCCc2cc3c(cc21)CCCC3 | -4 | -17 | -8 | -19 | /
Fc1ccc(-c2csc3ncnc(N4CCc5ccccc5C4)c23)cc1 | 46 | 70* | 26 | 8 | 17
O=C(CCCN1CCC(O)(c2cccc(C(F)(F)F)c2)CC1)c1ccc(F)cc1 | 9 | 3 | -6 | 11 | 10
COC(=O)c1c(C)n(-c2ccc(OC)cc2)c2ccc(O)cc12 | 39 | / | 52* | / | /
